Results: PubChem BioAssay AID1159580 (chemical genetic matrix, 2015)
Where “and” joins values, the source holds several entries; their conditions need not be identical. Identical values can stand only once. About 2,000 (36%) of roughly 5,500 compounds were called active. Not shown: some 18% with an inconclusive outcome. Rule as the data show it: active = normalized growth mostly below about 0.91 (no sharp cut-off); inconclusive = no clear call, values can overlap the other calls; inactive = mostly above about 0.92. Some of the results follow.

Assay: chemical genetic growth profiling, strain panel (AID 1159580);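 also: tested at 20 µM; growth read once vehicle control cultures reached saturation at 30 °C; 1 = growth at the plate median or of vehicle wells; lower values mean less growth of the strain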
Settings: S. cerevisiae deletion strains, growth OD

Measured: normalized growth

CC[C@@]1(C2O[C@@H](C3O[C@@](O)(CC)[C@H](C)C[C@@H]3C)C[C@@H]2C)CC[C@H]([C@]2(C)CCC3(C[C@H](O)[C@@H](C)[C@@H]([C@H](C)[C@@H](OC)[C@H](C)C(=O)O)O3)O2)O1 (stereo not given in full)
inactive: locus YAL013W, strain DEP1, hits give low values 0.998 | locus YAL021C, strain ccr4, hits give low values 0.924 | locus YAL030W, strain snc1, hits give low values 1.03 | locus YBL061C, strain skt5, hits give low values 1.04 | locus YBR009C, strain hhf1, hits give low values 1.02 | locus YBR021W, strain FUR4, hits give low values 1.05 | locus YBR023C, strain chs3, hits give low values 1.03 | locus YBR171W, strain sec66, hits give low values 0.974 | locus YBR229C, strain ROT2, hits give low values 1.03 | locus YBR231C, strain swc5, hits give low values 1.06 | locus YBR279W, strain paf1, hits give low values 1.03 | locus YCL011C, strain gbp2, hits give low values 0.991 | locus YCL016C, strain dcc1, hits give low values 1.02 | locus YCL029C, strain bik1, hits give low values 0.982 | locus YCL069W, strain vba3, hits give low values 0.998 | locus YCR088W, strain abp1, hits give low values 0.966 | locus YDL005C, strain med2, hits give low values 1.06 | locus YDL035C, strain GPR1, hits give low values 1.04 | locus YDL040C, strain nat1, hits give low values 1.03 | locus YDL074C, strain BRE1, hits give low values 0.994 | locus YDL101C, strain DUN1, hits give low values 0.99 | locus YDL134C, strain PPH21, hits give low values 1.05 | locus YDL185W, strain tfp1, hits give low values 0.96 | locus YDL192W, strain arf1, hits give low values 0.999 | locus YDR001C, strain nth1, hits give low values 0.972 | locus YDR069C, strain doa4, hits give low values 1.03 | locus YDR101C, strain arx1, hits give low values 1.01 | locus YDR159W, strain sac3, hits give low values 1.02 | locus YDR162C, strain NBP2, hits give low values 1.01 | locus YDR195W, strain ref2 1.04 | locus YDR297W, strain sur2, hits give low values 1.04 | locus YDR318W, strain mcm21, hits give low values 0.98 | locus YDR334W, strain swr1, hits give low values 0.987 | locus YDR335W, strain msn5, hits give low values 1.02 | locus YDR388W, hits give low values 1.01 | locus YDR392W, strain spt3, hits give low values 1.08 | locus YDR502C, strain sam2, hits give low values 0.983 | locus YEL003W, strain gim4, hits give low values 1 | locus YEL037C, strain rad23, hits give low values 1.01 | locus YEL061C, strain CIN8 (second series), hits give low values 1.01 | locus YEL061C, strain CIN8, hits give low values 0.99 | locus YER015W, strain faa2, hits give low values 1.01 | locus YER016W, strain bim1, hits give low values 1.01 | locus YER110C, hits give low values 1.01 | locus YER111C, strain swi4, hits give low values 1.04 | locus YER155C, strain BEM2 (second series), hits give low values 1.08 | locus YER155C, strain BEM2, hits give low values 0.999 | locus YER167W, strain BCK2, hits give low values 0.992 | locus YFR010W, strain ubp6, hits give low values 1.02 | locus YGL078C, strain dbp3, hits give low values 0.994 | locus YGL086W, strain mad1, hits give low values 1 | locus YGL167C, strain pmr1, hits give low values 1.05 | locus YGL173C, strain kem1, hits give low values 1.04 | locus YGL227W, strain vid30, hits give low values 1 | locus YGL240W, strain doc1, hits give low values 1.04 | locus YGL248W, strain PDE1, hits give low values 0.991 | locus YGL253W, strain hxk2, hits give low values 0.983 | locus YGR078C, strain PAC10, hits give low values 0.994 | locus YGR135W, strain pre9, hits give low values 0.971 | locus YGR252W, strain gcn5, hits give low values 0.976 | locus YHR013C, strain ard1, hits give low values 1.03 | locus YHR027C, strain rpn1, hits give low values 1.05 | locus YHR030C, strain SLT2, hits give low values 1.01 and 0.966 | locus YHR079C, strain IRE1 (second series), hits give low values 0.991 | locus YHR079C, strain IRE1, hits give low values 0.956 | locus YHR094C, strain hxt1, hits give low values 1.02 | locus YHR129C, strain ARP1, hits give low values 1 | locus YHR142W, strain chs7, hits give low values 0.966 | locus YHR200W, strain rpn10, hits give low values 0.986 | locus YIL066C, strain RNR3, hits give low values 1 | locus YIL073C, strain SPO22, hits give low values 0.915 | locus YIL125W, strain kgd1, hits give low values 0.993 | locus YIR030C, strain dcg1, hits give low values 1 | locus YJL092W, strain hpr5, hits give low values 0.973 | locus YJL095W, strain BCK1 (second series), hits give low values 1.04 | locus YJL095W, strain BCK1, hits give low values 0.972 and 0.975 | locus YJL115W, strain asf1, hits give low values 1.02 | locus YJL134W, strain LCB3, hits give low values 1.01 | locus YJL154C, strain vps35, hits give low values 0.963 | locus YJL164C, strain tpk1, hits give low values 0.993 | locus YJL166W, strain qcr8, hits give low values 1.04 | locus YJL168C, strain set2, hits give low values 1.03 | locus YJL187C, strain SWE1 (second series), hits give low values 0.98 | locus YJR043C, strain POL32, hits give low values 1.05 | locus YJR066W, strain TOR1, hits give low values 0.941 | locus YKL009W, strain mrt4, hits give low values 1 | locus YKL068W, hits give low values 0.998 | locus YKL085W, strain MDH1 (second series), hits give low values 0.942 | locus YKL085W, strain MDH1, hits give low values 0.942 | locus YKL160W, strain elf1, hits give low values 1.01 | locus YKL190W, strain CNB1, hits give low values 0.981 | locus YKR001C, strain vps1, hits give low values 1.03 | locus YKR026C, strain gcn3, hits give low values 0.979 | locus YKR091W, strain srl3, hits give low values 0.999 | locus YLL001W, strain dnm1, hits give low values 1.02 | locus YLL026W, hits give low values 1 | locus YLL041C, strain sdh2, hits give low values 1.01 | locus YLR027C, strain aat2, hits give low values 0.995 | locus YLR039C, strain RIC1, hits give low values 1.32 | locus YLR058C, strain SHM2, hits give low values 0.989 | locus YLR102C, strain apc9, hits give low values 1.02 | locus YLR113W, strain HOG1, hits give low values 0.947 | locus YLR221C, strain rsa3, hits give low values 0.988 | locus YLR258W, strain gsy2, hits give low values 1.03 | locus YLR262C, strain YPT6, hits give low values 1.07 | locus YLR268W, strain sec22, hits give low values 0.987 | locus YLR320W, strain mms22, hits give low values 1.02 | locus YLR330W, strain CHS5, hits give low values 0.994 | locus YLR342W, strain FKS1 (second series), hits give low values 1.05 | locus YLR342W, strain FKS1, hits give low values 1.01 | locus YLR357W, strain rsc2, hits give low values 1.01 | locus YLR370C, strain arc18, hits give low values 0.979 | locus YLR371W, strain rom2, hits give low values 1.01 | locus YLR384C, strain iki3, hits give low values 1.05 | locus YLR418C, strain cdc73, hits give low values 0.993 | locus YML016C, strain PPZ1, hits give low values 0.996 | locus YML032C, strain rad52, hits give low values 1.01 | locus YML120C, strain ndi1, hits give low values 1.01 | locus YML124C, strain tub3, hits give low values 1.01 | locus YMR058W, strain fet3, hits give low values 1.01 | locus YMR078C, strain ctf18, hits give low values 1.02 | locus YMR125W, strain sto1, hits give low values 0.982 | locus YMR129W, hits give low values 0.999 | locus YMR205C, strain PFK2, hits give low values 1.01 | locus YMR223W, strain ubp8, hits give low values 0.983 | locus YMR263W, strain SAP30, hits give low values 0.967 | locus YMR307W, strain GAS1, hits give low values 1.23 | locus YNL067W, strain RPL9B, hits give low values 0.959 | locus YNL071W, strain lat1, hits give low values 1.01 | locus YNL128W, strain TEP1, hits give low values 0.956 | locus YNL153C, strain GIM3, hits give low values 0.997 | locus YNL183C, strain NPR1, hits give low values 0.941 | locus YNL209W, strain ssb2, hits give low values 1.05 | locus YNL233W, strain BNI4, hits give low values 1 | locus YNL248C, strain rpa49, hits give low values 1.03 | locus YNL250W, strain rad50, hits give low values 0.998 | locus YNL271C, strain bni1, hits give low values 1.01 | locus YNL298W, strain CLA4, hits give low values 0.993 | locus YNL307C, strain MCK1, hits give low values 1.05 | locus YNL322C, strain KRE1 (second series), hits give low values 0.962 | locus YNL322C, strain KRE1, hits give low values 0.99 | locus YNR049C, strain mso1, hits give low values 0.985 | locus YNR052C, strain pop2, hits give low values 0.988 | locus YOL012C, strain htz1 1.01 | locus YOL147C, strain pex11, hits give low values 1.01 | locus YOR001W, strain rrp6, hits give low values 1.02 | locus YOR061W, strain CKA2, hits give low values 1 | locus YOR069W, strain VPS5, hits give low values 1 | locus YOR070C, strain gyp1, hits give low values 1.03 | locus YOR080W, strain dia2, hits give low values 1.03 | locus YOR083W, strain WHI5, hits give low values 1.01 | locus YOR136W, strain idh2, hits give low values 0.99 | locus YOR144C, strain elg1, hits give low values 1.01 | locus YOR184W, strain ser1, hits give low values 0.977 | locus YOR231W, strain MKK1, hits give low values 0.974 | locus YOR265W, strain rbl2, hits give low values 1.04 | locus YOR290C, strain snf2, hits give low values 0.978 | locus YOR316C, strain cot1, hits give low values 1.01 | locus YPL051W, strain arl3, hits give low values 1.01 | locus YPL055C, strain LGE1, hits give low values 1.01 | locus YPL078C, strain atp4, hits give low values 1.05 | locus YPL106C, strain sse1, hits give low values 1.08 | locus YPL240C, strain hsp82, hits give low values 1.04 | locus YPL241C, strain CIN2, hits give low values 1.01 | locus YPL256C, strain CLN2, hits give low values 0.993 | locus YPR119W, strain clb2, hits give low values 1.02 | locus YPR141C, strain kar3, hits give low values 0.993 | locus YPR163C, strain tif3, hits give low values 1.05 | locus YPR167C, strain met16, hits give low values 0.991 | strain wtn01, hits give low values 0.99
